Here are results for 108 compounds from PubChem BioAssay AID1117361 (Southern Research Institute, 2015).

Out of some 3,600 compounds screened, about 900 (25%) were called active. The rule behind the calls is not given here. The list is a sample of the results. Entries with a potency or affinity are not part of this list.

This assay deals with Protein Tat (Human immunodeficiency virus type 1 group M subtype B (isolate HXB2)) (UniProt P04608). In words: HIV-1 Tat–TAR interaction blockers – biochemical, fluorescence polarization, FAM-labeled TAR RNA, counter-screen for Vif-APOBEC3G degradation inhibitor project, dose response (AID 1117361). Conditions: Tat-TAR RNA binding; series mostly up to 100 µM. Background: In fluorescence polarisation assays a small probe gives low polarisation when free and higher when bound to something large.
On to `O=C(CSc1nnc2n(C3CCCCC3)c(=O)c3ccccc3n12)OC1CCCCC1`, for which the compound was classed as inactive.

`Cc1cc(Cl)c(S(=O)(=O)NCc2cccnc2)cc1OCC(=O)NC1CCCCC1`: the call was inactive.

For the compound `O=S(=O)(c1cccs1)n1nnc2ccccc21`, the call was inactive.

In the case of `COc1cc(-c2nnc(SCc3cc(=O)oc4cc(O)c(O)cc34)o2)cc(OC)c1OC`, the compound was called inactive.

For `C=C(c1ccc(OCCO)cc1)c1ccc(OCCO)cc1`, the outcome was inactive.

As to `CC(=O)N1CCN(c2ccc(NC(=O)COc3ccc(Cl)cc3Cl)cc2)CC1`, the compound was classed as inactive.

On to `Cc1nc2ccc(NS(=O)(=O)c3ccc(F)cc3F)cc2s1`, for which the compound was classed as inactive.

Take `CC1(C)C/C(=C(/C#N)C(N)=O)CCO1`: the compound was called inactive.

For the compound `COc1cc2c(cc1OC)C(C(=O)O)C(c1cc(Br)c(O)c(OC)c1)N(C)C2=O` (stereo not drawn), the compound was called inactive.

In the case of `Cc1sc2ncnc(OCC(=O)NCC3CCCO3)c2c1C` (stereo not drawn), the outcome was inactive.

`CN(Cc1ccccc1)C(=O)C1CCCN1S(=O)(=O)c1ccc2c(c1)n(C)c(=O)c(=O)n2C` (stereo not drawn): the compound was called inactive.

Consider `O=C(NCCSCc1ccccc1)c1ccc(C2SCC(=O)N2Cc2ccccc2)cc1` (stereo not drawn), for which the call was inactive.

Turning to `CCCn1nc(Oc2nc(SC)nc(N(C)C)n2)ccc1=O`, the result was inactive.

For `O=C(Nn1cnnc1)c1cc(-c2cccc(Br)c2)nc2ccccc12`, the compound was called inactive.

On to `COc1ccc2nc(-c3ccccc3)cc(C(=O)OCC(=O)N3CC(C)OC(C)C3)c2c1` (stereo not drawn), for which the outcome was inactive.

With `CC(C)OP(=O)(OC(C)C)C(O)c1ccc(N(C)C)cc1` (stereo not drawn), the result was inactive.

As to `Cc1oc(/N=C/c2cccc3ccccc23)c(C#N)c1C`, the result was inactive.

On to `O=C1C=C(c2c(O)ccc3ccccc23)c2ccccc2C1=O`, for which the compound was called inactive.

As for `COc1ccc(CCN2CC(C(=O)NCC(c3ccccc3)N(C)C)CC2=O)cc1OC` (stereo not drawn), the outcome was inactive.

With `COc1cc2c(cc1OC)C(C)N(C(=O)c1cc3n(n1)C(C(F)(F)F)CC(c1ccco1)N3)CC2` (stereo not drawn), the result was inactive.

Consider `Cc1[nH]c(=O)[nH]c(=O)c1S(=O)(=O)N1CCCC(C(=O)NCCc2ccccc2)C1` (stereo not drawn), for which the call was inactive.

As to `CCC(C)[C@H](NC(=O)N1CCCC1)C(=O)O` (stereo partly drawn), the compound was classed as inactive.

In the case of `CCOC(=O)c1[nH]nc(-c2c(O)cc(C)cc2O)c1-c1csc(C)n1`, the compound was classed as inactive.

For `CC(=O)N1CCc2cc(S(=O)(=O)NC(C(=O)NC3CCCc4ccccc43)C(C)C)ccc21` (stereo not drawn), the outcome was inactive.

For the compound `Cc1nc2ccc(S(=O)(=O)NC(C(=O)N3CCC(C)CC3)C(C)C)cc2s1` (stereo not drawn), the compound was classed as inactive.

On to `COC(=O)C1CCCN1S(=O)(=O)c1ccc2ccccc2c1` (stereo not drawn), for which the outcome was inactive.

`Cc1ccc(Nc2nc3ccccc3nc2-n2nc(C)cc2C)cc1`: the call was inactive.

In the case of `CC(C)Cn1c(SCC(=O)Nc2cccnc2Cl)nnc1-c1ccco1`, the outcome was inactive.

For the compound `Cc1cccc(NC(=O)CSc2nnc(-c3ccccc3C)o2)c1`, the result was inactive.

`Cc1c(Cl)cccc1NC(=O)CSc1nnc(C)n1-c1ccccc1`: the compound was classed as inactive.

For the compound `Cc1cc(SCC(=O)Nc2ccccc2C)nc(C)n1`, the call was inactive.

Take `Cc1nc(SCC(=O)Nc2ccnc3ccccc23)n[nH]1`: the result was inactive.

For `COCCn1c(SCC(=O)Nc2cccc(C)n2)nnc1-c1ccco1`, the compound was classed as inactive.

In the case of `CCC1(C)Cc2c(sc(NC(=O)CCC(=O)O)c2C#N)CO1` (stereo not drawn), the compound was classed as inactive.

Turning to `CCCSc1nc2c(cnn2-c2ccc(C)cc2)c(=O)[nH]1`, the outcome was inactive.

`CCCCc1cc(C(=O)Cc2ccccn2)c(O)cc1O`: the call was inactive.

For `CC(C)NC(=O)c1ccc(COCC(F)(F)C(F)F)cc1`, the call was inactive.

Take `CN(C)CCOCCSc1ccc(Cl)cc1`: the call was inactive.

On to `CC(C)(NO)/C(=N\O)c1ccccc1`, for which the compound was classed as inactive.

For the compound `Cc1cc(Nc2ccc(Br)cc2)n2nc(C)nc2n1`, the outcome was inactive.

Regarding `CCc1cc2c(N3CCCCC3)ncnc2s1`, the result was inactive.

Consider `CCOc1ccc(Nc2nc(Cc3nnc(SCC(=O)NCC4CCCO4)n3C)cs2)cc1` (stereo not drawn), for which the compound was called inactive.

Turning to `CCOC(=O)c1c(C)[nH]c(C(=O)OCC(=O)N2c3ccccc3CC2C)c1C` (stereo not drawn), the compound was classed as inactive.

In the case of `S=C(Nc1cccc(Cl)c1)NC1CCCCC1`, the call was inactive.

For `Cn1nnc(NC(=O)c2cccc(F)c2)n1`, the result was inactive.

Turning to `CC(=O)Nc1ccc(NC(=O)CN(c2cccc(C(C)=O)c2)S(C)(=O)=O)cc1`, the compound was called inactive.

With `CC1CCc2[nH]c3ccc(C(=O)N(C)CC(=O)Nc4ccc(F)cc4)cc3c2C1` (stereo not drawn), the result was inactive.

On to `CC(=O)N1CCc2cc(S(=O)(=O)NCCC(=O)Nc3cccc(C)c3C)ccc21`, for which the compound was classed as inactive.

Consider `O=C(NNC(=O)c1ccccc1F)c1cccc(-n2cccc2)c1`, for which the result was inactive.

Take `CC(=O)c1cccc(NC(=O)c2cnn3ccccc23)c1`: the call was inactive.

Take `CCN(CC)C(=O)NCc1c(C)cc(C)cc1C`: the compound was classed as inactive.

As for `Cc1ccc(-n2[nH]c(=O)c3cccnc32)cc1`, the compound was called inactive.

Regarding `O=C(Nc1ccc(Cl)c(-c2nc3ccccc3[nH]2)c1)c1cccnc1`, the result was inactive.

Consider `CCCCCCN(C(=O)CCCCCN1C(=O)NC(c2ccc(C(C)(C)C)cc2)C(C(=O)OCc2ccccc2)=C1C)C(C(=O)NCCCC)c1ccc(OCC(=O)OC)c(C(=O)OC)c1` (stereo not drawn), for which the call was inactive.

Turning to `CCOC(CNC(=O)C(=O)Nc1cc2c3c(c1)CC(=O)N3CCC2)OCC`, the call was inactive.

On to `CCOC(=O)C1CCN(S(=O)(=O)c2cccc(-c3cn4cccc(C)c4n3)c2)CC1`, for which the outcome was inactive.

With `C/C(=N\n1c(C)nc2ccccc2c1=O)c1ccc(C)o1`, the compound was called inactive.

Consider `COc1ccc(C(=O)CSc2n[nH]c(N)n2)cc1`, for which the outcome was inactive.

For the compound `CCOC(=O)c1sc(-c2ccccc2)cc1NC(=O)CSc1nnnn1C`, the outcome was inactive.

In the case of `Cc1cc(C(=O)N2CCN(C/C=C/c3ccccc3)CC2)cs1`, the compound was classed as inactive.

As for `CC1=C(C(=O)N2CCCCC2)C2(CCC(C)CC2)OC1=O` (stereo not drawn), the compound was classed as inactive.

In the case of `COc1ccc(OC)c(S(=O)(=O)Nc2cnc3ccccc3c2)c1`, the compound was classed as inactive.

In the case of `COc1ccc(NS(=O)(=O)c2cccc(Cl)c2Cl)cc1S(=O)(=O)N1CCCCC1`, the result was inactive.

Turning to `COC(=O)CN1C(=O)C(O)=C(C(C)=O)C1c1ccc([N+](=O)[O-])cc1` (stereo not drawn), the compound was called inactive.

Regarding `CC1(c2ccccc2)NC(=O)N(CC(=O)Nc2cccc(C#N)c2)C1=O` (stereo not drawn), the call was inactive.

Regarding `O=C(CCc1ccccc1)Nc1ccc2c(c1)OCCO2`, the result was inactive.

With `CS(=O)(=O)N1CCC(C(=O)Nc2ccccc2)CC1`, the result was inactive.

`COc1ccccc1N(CC(=O)NC(C)C)S(=O)(=O)c1cccs1`: the result was inactive.

In the case of `O=C(Nc1ccncc1)C1CCN(S(=O)(=O)c2c(Cl)cccc2Cl)CC1`, the result was inactive.

Turning to `O=C(CN1CCCCC1)Nc1nnc(-c2ccccc2)s1`, the compound was called inactive.

In the case of `CC(C)c1nnc(NC(=O)CCC(=O)NCc2ccco2)s1`, the outcome was inactive.

With `O=C(Nc1cc(Cl)ccn1)C1CCN(S(=O)(=O)c2cccs2)CC1`, the result was inactive.

Regarding `CC(=O)C1=C(N2CCCCC2)CCC1=O`, the call was inactive.

`Cc1ccc(CNC(=O)CN(c2cccc([N+](=O)[O-])c2)S(C)(=O)=O)cc1`: the compound was called inactive.

As to `CCCn1[nH]cc(SC)c(=O)c1=O`, the call was inactive.

Turning to `O=c1c(N=Nc2ccc(O)cc2)c(-c2ccccc2)[nH]n1-c1ccc([N+](=O)[O-])cc1`, the call was inactive.

Turning to `CC(SC1=NCCS1)C(=O)Nc1nnc(-c2ccc(Cl)cc2)s1` (stereo not drawn), the result was inactive.

Consider `COc1cc(C(=O)Nc2ccc(S(=O)(=O)NC(C)C)cc2)cc(OC)c1OC`, for which the call was inactive.

On to `CCn1cc(S(=O)(=O)CC(=O)Nc2ccc(OC)cc2)c2ccccc21`, for which the result was inactive.

`C#Cc1ccc([C@H]2C=C(C(=O)N3CCOCC3)O[C@@H](OCc3ccc(CO)cc3)C2)cc1`: the call was inactive.

With `COc1ccccc1C(=O)Nc1cccc(-c2cn3ccsc3n2)c1`, the compound was called inactive.

`O=C(OCn1ncc(Br)c(Br)c1=O)c1ccc(F)cc1`: the compound was called inactive.

For the compound `C=CCc1ccc(OCCCCN2CC(C)OC(C)C2)c(OC)c1` (stereo not drawn), the result was inactive.

In the case of `O=C(NCCCN1CCOCC1)C1(c2ccccc2)CCCC1`, the compound was called inactive.

For `O=[N+]([O-])c1cc(CN2CCN(c3cccc(C(F)(F)F)c3)CC2)c2cccnc2c1O`, the outcome was inactive.

In the case of `COc1ccc(C(=O)Oc2c(CN3CCOCC3)cc(Cl)c3cccnc23)cc1`, the call was inactive.

For the compound `Oc1c(CN2CCOCC2)cc(CN2CCOCC2)c(O)c1O`, the outcome was inactive.

For the compound `Cc1ccc(C(=O)Oc2ccc(Cl)c3cccnc23)cc1[N+](=O)[O-]`, the result was inactive.

For `Cc1[nH]c2ccccc2c1C1=CC(=O)C=CC1=O`, the outcome was inactive.

In the case of `CC[n+]1c(/C=C2/C=C(C)CC(C)(C)C2)sc2ccc(OC)cc21`, the compound was called inactive.

`Cc1nn(CC(=O)NC2CC2)c(C)c1S(=O)(=O)N(C)C`: the outcome was inactive.

Take `C/C(N)=C(/C#N)C(=O)CSc1nnc(Nc2c(C)cccc2C)s1`: the call was inactive.

Regarding `CC(Oc1ccc(Cl)cc1)c1ccnn1S(C)(=O)=O` (stereo not drawn), the compound was classed as inactive.

On to `CC(=O)Nc1cc(NC(C)=O)cc(C(=O)N2CCCC3CCCCC32)c1` (stereo not drawn), for which the call was inactive.

As for `CCC(=O)Nc1ccc(S(=O)(=O)NC[C@H]2O[C@@H](n3cc(C)c(=O)[nH]c3=O)C[C@@H]2O)cc1`, the outcome was inactive.

For the compound `CCOC(=O)CSc1nnc(-c2ccccc2NC(=O)c2ccccc2)o1`, the compound was classed as inactive.

Take `O=C(NCc1cn2ccccc2n1)c1ccc2c(c1)OCO2`: the compound was classed as inactive.

With `Cn1ncc2c(Nc3ccc4ccccc4c3)ncnc21`, the compound was called inactive.

Consider `CCC(C)N1C(=O)S/C(=C/c2ccc(Sc3nc4ccccc4[nH]3)o2)C1=O` (stereo not drawn), for which the call was inactive.

On to `COc1cccc(-c2cc(C(=O)Nc3cnn(Cc4ccccc4C)c3)no2)c1`, for which the compound was classed as inactive.

As for `CC(C)c1ccc(NC(=O)C(c2ccccc2)N2CCC3(CC2)OCCO3)cc1` (stereo not drawn), the call was inactive.

For `Cc1ccc(S(=O)(=O)N2CCN(C(C(=O)Nc3ccc(F)cc3)c3ccccc3)CC2)cc1` (stereo not drawn), the compound was classed as inactive.

In the case of `Cc1[nH]c2ccccc2c1C(=O)Cn1c(=O)oc2ccccc21`, the compound was called inactive.

`O=C(CCC(=O)OCC(=O)c1ccc(F)cc1)NC1CCCCC1`: the compound was classed as inactive.

Turning to `CCOC(=O)C1=C(CSc2nc(C)ccc2C#N)OC(N)=C(C#N)C1c1cccc(OC)c1OC` (stereo not drawn), the compound was called inactive.

Regarding `COc1ccc(N(CC(=O)NCc2ccccc2C)S(=O)(=O)c2ccc(C)cc2)cc1OC`, the compound was called inactive.

Turning to `O=C(CN(c1ccc(F)cc1)S(=O)(=O)c1ccc2c(c1)OCCO2)NCc1ccccn1`, the outcome was inactive.

For the compound `NNC(=O)c1ccc(N2CCc3ccccc32)c([N+](=O)[O-])c1`, the outcome was inactive.
